Inconclusive results are not listed. A call without a number means that no potency is given here. Active and inactive are the calls of the source. Unless noted, the call rests on the fitted dose curve; in most records, active means well fitted curve in the direction sought with a large enough effect in the repeat runs; inconclusive means weak or mixed curves; inactive means no such curve, though single readings can be large; an effect the other way counts as inactive or inconclusive.
Tests used:
[1] = qHTS assay to identify small molecule agonists of the sonic hedgehog signaling (Shh) pathway (AID 1259368; calls by dose curve;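 further: NIH/3T3-derived 3T3Gli1-Luc cells carrying a stable Gli1-driven firefly luciferase reporter; series mostly up to about 92 µM; nearly all actives have a fitted effect of over 15% in size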)
How it was run: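 Steps: seed 3T3 Gli1-Luc cells, incubate 4 hr at 37 C, pin-transfer compounds in DMSO alongside a positive control, incubate 24 hr, add luciferase detection reagent, wait 30 min at room temperature, read luminescence.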

[2] = qHTS assay to identify small molecule antagonists of the sonic hedgehog signaling (Shh) pathway (AID 1259369; calls by dose curve; further: nearly all actives have a fitted effect of over 45% in size; further: potency means the concentration at half of the fitted maximal effect)
How it was run: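 Inhibition of Shh signalling is measured as reduced Gli1-response-element firefly luciferase output in an NIH/3T3-derived stable reporter clone stimulated with conditioned medium for 24hr.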

[3] = molecular target: Estrogen receptor beta (Homo sapiens) (UniProt Q92731); assay: qHTS assay to identify small molecule agonists of the estrogen receptor beta (ER-beta) signaling pathway (AID 1259377; active means well fitted activation curve with a large enough effect in the signal ratio in the repeat runs, not every such curve was filed as active; the % refers to the signal ratio; further: potency means the concentration at half of the fitted maximal effect)
Estrogen receptor beta (Homo sapiens), sequence (Q92731 whole entry, looked up): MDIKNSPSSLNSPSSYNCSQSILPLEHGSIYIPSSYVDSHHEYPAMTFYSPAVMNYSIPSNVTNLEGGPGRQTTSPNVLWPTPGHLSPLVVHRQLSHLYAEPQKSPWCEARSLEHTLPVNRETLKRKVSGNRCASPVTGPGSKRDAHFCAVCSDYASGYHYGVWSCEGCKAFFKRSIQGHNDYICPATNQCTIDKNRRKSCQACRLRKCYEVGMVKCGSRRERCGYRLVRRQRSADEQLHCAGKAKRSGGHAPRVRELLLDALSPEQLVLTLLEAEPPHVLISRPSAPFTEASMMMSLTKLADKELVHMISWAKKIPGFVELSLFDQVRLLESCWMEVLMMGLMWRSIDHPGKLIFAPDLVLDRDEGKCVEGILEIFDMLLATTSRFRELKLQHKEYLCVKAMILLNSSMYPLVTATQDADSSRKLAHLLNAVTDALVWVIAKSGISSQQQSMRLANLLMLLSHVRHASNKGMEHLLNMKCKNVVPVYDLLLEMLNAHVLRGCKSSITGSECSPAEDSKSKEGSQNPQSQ
How it was run: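 In HEK293T cells bearing a UAS-beta-lactamase reporter under ER-beta control, DMSO-delivered compounds were incubated for 16 hr at 37C. Activity was detected as fluorescence 2 hours after LiveBLAzer B/G FRET substrate addition.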

[4] = molecular target: Estrogen receptor beta (Homo sapiens) (UniProt Q92731); assay: qHTS assay to identify small molecule antagonists of the estrogen receptor beta (ER-beta) signaling pathway (AID 1259378; active means well fitted inhibition curve with a large enough effect in the signal ratio in the repeat runs, not every such curve was filed as active; the % refers to the signal ratio; further: potency means the concentration at half of the fitted maximal effect)
How it was run: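 ER-beta-UAS-bla HEK293T (GripTite) cells in 2% charcoal-stripped FBS medium were preincubated 6 hr at 37C, dosed with compound, then stimulated with 1 nM E2 (final) for 16 hr; beta-lactamase reporter read by B/G FRET fluorescence after 2 hr substrate loading.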

[5] = qHTS assay to identify small molecule agonists of the androgen receptor (AR) signaling pathway in the presence of an antagonist - cell viability counter screen (AID 1259379);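 further: MDA-kb2 human breast cancer cells carrying an MMTV luciferase reporter; series mostly up to about 92 µM; nearly all actives have a fitted effect of over 25% in size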
How it was run: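 Fluorescence from CellTiter-Fluor, added after 15 hr and read 1 hr later, gave cell viability. Cells were MDA-kb2 exposed to compounds (15 concentrations) in the presence of 3.0uM nilutamide at 37C, 0% CO2.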

[6] = qHTS assay to identify small molecule agonists of the estrogen receptor beta (ER-beta) signaling pathway - cell viability counter screen (AID 1259380); further: nearly all actives have a fitted effect of over 30% in size; further: potency means the concentration at half of the fitted maximal effect
How it was run: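 Same-well viability counter screen. Cells: ER-beta-UAS-bla HEK293T, plated 6 hr before compound, in 2% charcoal-stripped FBS. Compound exposure 16 hr, 37C; viability by CellTiter-Glo luminescence after 30 min at room temperature.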

[7] = qHTS assay to identify small molecule antagonists of the estrogen receptor beta (ER-beta) signaling pathway - cell viability counter screen (AID 1259382); further: series mostly up to about 92 µM; nearly all actives have a fitted effect of over 55% in size
How it was run: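 Following a 6 hr plating period, HEK293T cells carrying a UAS-driven beta-lactamase reporter under ER-beta control received compounds and 1nM E2 (final). After 16 hr at 37C and 2 hr substrate loading, CellTiter-Glo luminescence indicated viability.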

[8] = molecular target: Estrogen receptor (Homo sapiens) (UniProt P03372); assay: qHTS assay to identify small molecule agonists of the estrogen receptor alpha (ER-alpha) signaling pathway in the presence of an antagonist (AID 1259383; calls by dose curve; further: top concentration of the series differs between compounds; nearly all actives have a fitted effect of over 15% in size)
Estrogen receptor (Homo sapiens), sequence (P03372 whole entry, looked up): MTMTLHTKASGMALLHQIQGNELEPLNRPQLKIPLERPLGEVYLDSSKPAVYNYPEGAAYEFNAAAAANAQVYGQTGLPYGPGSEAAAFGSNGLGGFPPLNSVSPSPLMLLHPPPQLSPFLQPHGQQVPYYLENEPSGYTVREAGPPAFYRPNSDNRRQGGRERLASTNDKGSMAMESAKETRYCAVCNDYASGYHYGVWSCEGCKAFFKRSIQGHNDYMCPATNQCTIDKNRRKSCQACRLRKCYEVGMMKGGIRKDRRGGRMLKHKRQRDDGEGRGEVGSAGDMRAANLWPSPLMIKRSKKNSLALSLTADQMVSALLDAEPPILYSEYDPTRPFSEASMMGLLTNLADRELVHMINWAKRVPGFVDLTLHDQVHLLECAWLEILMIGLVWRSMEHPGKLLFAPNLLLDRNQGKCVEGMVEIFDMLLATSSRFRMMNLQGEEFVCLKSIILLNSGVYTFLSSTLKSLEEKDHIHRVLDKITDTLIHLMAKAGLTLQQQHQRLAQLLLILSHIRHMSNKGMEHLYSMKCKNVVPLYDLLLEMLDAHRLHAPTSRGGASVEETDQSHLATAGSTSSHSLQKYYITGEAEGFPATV
How it was run: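 Cells are hormone-deprived for 5 days (charcoal-stripped FBS, no phenol red), plated for 24hr, spiked with 10.0nM ICI-182,780, then dosed at 15 concentrations. After 22hr at 37C, ONE-Glo luminescence reports ERE-luciferase activity.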

[9] = qHTS assay to identify small molecule agonists or antagonists of the thyroid stimulating hormone receptor (TSHR) signaling pathway - wild type cell line counter screen (AID 1259384; calls by dose curve)
How it was run: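 Wild-type HEK293 cells were plated 18 h at 37 C/5% CO2, pin-dosed with compound plus Ro20-1724 medium, held 30 min at room temperature, then given cAMP-d2 and anti-cAMP-cryptate; fluorescence was read after 1 h. Fifteen concentrations, triplicate.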

[10] = molecular target: Thyrotropin receptor (Homo sapiens) (UniProt P16473); assay: qHTS assay to identify small molecule antagonists of the thyroid stimulating hormone receptor (TSHR) signaling pathway (AID 1259385; calls by dose curve; further: nearly all actives have a fitted effect of over 20% in size)
Thyrotropin receptor (Homo sapiens), sequence (P16473 whole entry, looked up): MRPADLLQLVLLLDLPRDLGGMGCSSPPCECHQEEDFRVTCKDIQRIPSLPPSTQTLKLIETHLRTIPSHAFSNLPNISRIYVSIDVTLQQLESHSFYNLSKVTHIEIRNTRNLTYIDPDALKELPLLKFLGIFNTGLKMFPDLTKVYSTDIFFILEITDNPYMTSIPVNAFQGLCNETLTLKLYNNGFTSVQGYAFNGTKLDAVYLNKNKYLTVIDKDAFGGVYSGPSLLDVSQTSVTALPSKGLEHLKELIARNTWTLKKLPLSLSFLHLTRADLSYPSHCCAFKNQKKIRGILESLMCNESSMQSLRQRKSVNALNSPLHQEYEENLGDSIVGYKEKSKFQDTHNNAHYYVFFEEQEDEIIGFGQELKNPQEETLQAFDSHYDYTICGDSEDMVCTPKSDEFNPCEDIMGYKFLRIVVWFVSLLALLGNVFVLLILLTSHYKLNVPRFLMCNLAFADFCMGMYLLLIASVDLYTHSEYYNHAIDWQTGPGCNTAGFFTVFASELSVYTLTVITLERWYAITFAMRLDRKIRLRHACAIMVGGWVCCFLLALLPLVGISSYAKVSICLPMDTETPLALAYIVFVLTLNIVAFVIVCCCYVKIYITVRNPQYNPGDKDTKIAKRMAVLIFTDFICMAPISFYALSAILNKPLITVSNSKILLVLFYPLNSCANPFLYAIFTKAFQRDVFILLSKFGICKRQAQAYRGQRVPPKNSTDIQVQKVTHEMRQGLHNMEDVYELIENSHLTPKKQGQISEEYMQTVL
How it was run: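 TSHR-HEK293 cells were plated and held 18 h at 37C/5% CO2, then given compound plus Ro20-1724 and stimulated with TSH at 1.5 ng/mL final. After 30 min at room temperature, cAMP was detected with cAMP-d2/anti-cAMP-cryptate (1 h) by fluorescence.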

[11] = qHTS assay to identify small molecule agonists of the estrogen receptor alpha (ER-alpha) signaling pathway in the presence of an antagonist - cell viability counter screen (AID 1259386);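 further: series mostly up to about 92 µM; cells exposed to compounds for 22 h at 37 °C before the viability read; nearly all actives have a fitted effect of over 30% in size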
How it was run: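 Cells are starved of estrogens for 5 days in charcoal-stripped serum, seeded for 24hr and co-treated with ICI-182,780 (10.0nM final) and test compounds. After 22hr at 37C, viability is read as CellTiter-Fluor fluorescence.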

[12] = molecular target: Progesterone receptor (Homo sapiens) (UniProt P06401); assay: qHTS assay to identify small molecule agonists of the progesterone receptor (PR) signaling pathway (AID 1346784; calls by dose curve; further: nearly all actives have a fitted effect of over 30% in size; further: potency means the concentration at half of the fitted maximal effect)
Progesterone receptor (Homo sapiens), sequence (P06401 whole entry, looked up): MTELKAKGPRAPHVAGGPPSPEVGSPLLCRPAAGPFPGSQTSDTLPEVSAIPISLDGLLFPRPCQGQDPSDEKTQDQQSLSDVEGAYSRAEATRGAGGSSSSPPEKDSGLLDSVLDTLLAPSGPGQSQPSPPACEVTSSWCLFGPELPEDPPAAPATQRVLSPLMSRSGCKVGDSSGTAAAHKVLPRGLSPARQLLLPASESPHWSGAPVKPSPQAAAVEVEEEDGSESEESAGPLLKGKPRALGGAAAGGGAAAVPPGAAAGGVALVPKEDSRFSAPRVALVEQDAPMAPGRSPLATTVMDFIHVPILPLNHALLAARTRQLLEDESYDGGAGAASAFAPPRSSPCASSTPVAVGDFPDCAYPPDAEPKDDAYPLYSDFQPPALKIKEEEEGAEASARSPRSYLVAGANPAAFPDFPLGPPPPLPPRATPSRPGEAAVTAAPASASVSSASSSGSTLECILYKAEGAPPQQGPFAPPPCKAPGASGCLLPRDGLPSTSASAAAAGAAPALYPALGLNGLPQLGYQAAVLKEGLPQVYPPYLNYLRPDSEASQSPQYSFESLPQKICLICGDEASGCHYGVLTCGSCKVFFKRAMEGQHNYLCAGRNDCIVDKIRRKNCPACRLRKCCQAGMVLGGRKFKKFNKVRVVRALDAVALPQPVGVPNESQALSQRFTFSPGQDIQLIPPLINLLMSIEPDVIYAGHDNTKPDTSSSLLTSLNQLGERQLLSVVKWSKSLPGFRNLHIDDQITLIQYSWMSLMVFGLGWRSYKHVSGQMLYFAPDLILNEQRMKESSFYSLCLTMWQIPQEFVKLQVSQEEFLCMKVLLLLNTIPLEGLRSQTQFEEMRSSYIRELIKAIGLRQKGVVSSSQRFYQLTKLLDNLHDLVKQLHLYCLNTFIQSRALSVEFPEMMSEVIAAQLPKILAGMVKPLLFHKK
How it was run: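 Using charcoal-stripped serum (2%) to limit endogenous steroids, PR-UAS-bla HEK 293T cells received compounds for 16 hr at 37C after 6 hr plating; beta-lactamase FRET fluorescence was recorded following 2 hr substrate loading at room temperature.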

[13] = molecular target: Progesterone receptor (Homo sapiens) (UniProt P06401); assay: qHTS assay to identify small molecule antagonists of the progesterone receptor (PR) signaling pathway (AID 1346795; active means well fitted inhibition curve with a large enough effect in the signal ratio in the repeat runs, not every such curve was filed as active; the % refers to the signal ratio; further: potency means the concentration at half of the fitted maximal effect)
How it was run: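 Inhibition of R5020-induced (1 nM final) beta-lactamase reporter signal in PR-UAS-bla HEK293T cells was scored by FRET fluorescence after overnight (16 hr) compound treatment.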

[14] = qHTS assay to identify small molecule agonists of the TGF-beta/Smad signaling pathway - cell viability counter screen (AID 1346829); further: top concentration of the series differs between compounds; nearly all actives have a fitted effect of over 45% in size
How it was run: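 After overnight seating at 37 C and 5% CO2, reporter cells got compounds for 5 hr and FRET substrate for 2 hr; cell viability then came from CellTiter-Glo luminescence.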

[15] = qHTS assay to identify small molecule agonists of the TGF-beta/Smad signaling pathway (AID 1346859; active means well fitted activation curve with a large enough effect in the signal ratio in the repeat runs, not every such curve was filed as active; the % refers to the signal ratio; further: series mostly up to about 77 µM)
How it was run: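 Stable Smad binding element-beta-lactamase HEK 293T cells; 5 hr compound exposure at 37 C under 5% CO2; 2 hr room-temperature substrate step; fluorescence excited at 405 nm, collected at 460 nm and 530 nm.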

[16] = qHTS assay to identify small molecule antagonists of the progesterone receptor (PR) signaling pathway - cell viability counter screen (AID 1346798); further: series mostly up to about 92 µM; nearly all actives have a fitted effect of over 50% in size
How it was run: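 ATP content as viability readout: CellTiter-Glo luminescence, 30 min room temperature, in PR-UAS-bla HEK293T cells after 16 hr compound/R5020 treatment at 37C and 5% CO2.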

[17] = qHTS assay to identify small molecule agonists of the progesterone receptor (PR) signaling pathway - cell viability counter screen (AID 1346799; calls by dose curve; further: nearly all actives have a fitted effect of over 45% in size)
How it was run: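 Cytotoxicity in PR-bla HEK293T cells: 16 h compound, 37C; CellTiter-Glo added post-FRET read; luminescence after 30 min RT.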

[18] = qHTS assay to identify small molecule antagonists of the TGF-beta/Smad signaling pathway - cell viability counter screen (AID 1346824); further: nearly all actives have a fitted effect of over 50% in size
How it was run: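 SBE-bla HEK 293T cells were plated overnight at 37 C, then given compounds in DMSO plus TGF-beta1 (added as 0.25 ng/mL solution) for 5 hr. After the bla read, CellTiter-Glo was added to the same wells and luminescence read after 30 min at room temperature.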

[19] = molecular target: Thyrotropin-releasing hormone receptor (Homo sapiens) (UniProt P34981); assay: qHTS assay to identify small molecule antagonists of the thyrotropin-releasing hormone receptor (TRHR) signaling pathway (AID 1346877; active means well fitted inhibition curve with a large enough effect in the repeat runs, not every such curve was filed as active; further: series mostly up to about 51 µM)
Thyrotropin-releasing hormone receptor (Homo sapiens), sequence (P34981 whole entry, looked up): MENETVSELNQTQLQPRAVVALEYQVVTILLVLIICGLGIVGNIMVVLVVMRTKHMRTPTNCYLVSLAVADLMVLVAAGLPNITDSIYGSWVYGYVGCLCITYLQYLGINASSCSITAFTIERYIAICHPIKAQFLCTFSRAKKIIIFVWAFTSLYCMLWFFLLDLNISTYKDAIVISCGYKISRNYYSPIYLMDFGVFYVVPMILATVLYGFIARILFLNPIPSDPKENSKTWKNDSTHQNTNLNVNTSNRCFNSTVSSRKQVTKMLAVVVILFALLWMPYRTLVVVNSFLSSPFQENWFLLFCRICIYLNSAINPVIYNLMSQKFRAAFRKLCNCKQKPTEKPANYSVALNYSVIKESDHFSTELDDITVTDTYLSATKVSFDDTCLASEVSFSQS
How it was run: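 Cells (TRHR-HEK293) are plated and kept 18 h at 37 °C/5% CO2. A calcium-sensitive dye is added for 2 h, compound follows for 5 min at room temperature, and TRH is then given at 1 nM final.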

[20] = molecular target: Androgen receptor (Homo sapiens) (UniProt P10275); assay: qHTS assay to identify small molecule agonists of the androgen receptor (AR) signaling pathway in the presence of an antagonist (AID 1259381; calls by dose curve; further: nearly all actives have a fitted effect of over 15% in size)
Androgen receptor (Homo sapiens), sequence (P10275 whole entry, looked up): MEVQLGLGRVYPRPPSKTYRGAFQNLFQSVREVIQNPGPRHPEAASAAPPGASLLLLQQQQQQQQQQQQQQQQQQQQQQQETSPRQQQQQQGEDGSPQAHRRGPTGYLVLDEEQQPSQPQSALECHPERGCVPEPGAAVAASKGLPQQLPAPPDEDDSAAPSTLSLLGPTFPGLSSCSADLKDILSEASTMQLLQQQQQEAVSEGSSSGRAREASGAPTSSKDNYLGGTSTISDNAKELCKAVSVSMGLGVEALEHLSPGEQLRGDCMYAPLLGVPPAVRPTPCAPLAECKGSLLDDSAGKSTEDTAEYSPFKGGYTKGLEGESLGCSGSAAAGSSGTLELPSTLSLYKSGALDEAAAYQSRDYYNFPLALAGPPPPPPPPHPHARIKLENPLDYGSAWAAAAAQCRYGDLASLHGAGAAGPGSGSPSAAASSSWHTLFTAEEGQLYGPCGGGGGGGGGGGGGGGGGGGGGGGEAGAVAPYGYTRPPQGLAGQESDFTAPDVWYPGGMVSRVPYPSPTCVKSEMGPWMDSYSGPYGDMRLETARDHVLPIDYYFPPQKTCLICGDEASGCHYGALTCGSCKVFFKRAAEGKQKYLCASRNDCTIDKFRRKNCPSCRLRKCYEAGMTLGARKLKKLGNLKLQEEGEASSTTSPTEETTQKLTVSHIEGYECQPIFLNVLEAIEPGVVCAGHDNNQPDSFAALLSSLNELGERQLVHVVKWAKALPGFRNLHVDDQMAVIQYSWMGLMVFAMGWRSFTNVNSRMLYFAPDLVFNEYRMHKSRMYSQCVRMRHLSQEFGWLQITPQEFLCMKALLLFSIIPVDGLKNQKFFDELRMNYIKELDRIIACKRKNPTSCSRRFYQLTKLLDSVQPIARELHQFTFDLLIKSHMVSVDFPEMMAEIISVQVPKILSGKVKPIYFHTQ
How it was run: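 Cells are MDA-kb2 (human breast carcinoma, MMTV-luc, AR/GR responsive). Nilutamide is present at 3.0uM final throughout; compounds are added at 15 concentrations and incubated 16hr at 37C before ONE-Glo luminescence detection.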

Compound | Potency [1] | Potency [2] | Potency [3] | Potency [4] | Potency [5] | Potency [6] | Potency [7] | Potency [8] | outcome [9] | Potency [10] | Potency [11] | Potency [12] | Potency [13] | outcome [14] | outcome [15] | Potency [16] | Potency [17] | outcome [18] | outcome [19] | Potency [20]
CCCCOC(=O)CCS | inactive | inactive | inactive | inactive | inactive | inactive | inactive | inactive | inactive | inactive | inactive | inactive | inactive | inactive | inactive |  |  |  |  | 
C=CC(C)=CCC=C(C)C | inactive | inactive | inactive | inactive | inactive | inactive | inactive |  |  |  | inactive | inactive | inactive | inactive | inactive | inactive | inactive | inactive |  | 
C/C=C(\C)C(=O)OCCC(C)CCC=C(C)C (centres undefined) | inactive | inactive | inactive | inactive | inactive | inactive | inactive |  |  |  | inactive | inactive | inactive | inactive | inactive | inactive | inactive | inactive |  | 
C=CC(=C)CCCC(C)(C)OC(C)=O | inactive | inactive | inactive | inactive | inactive | inactive | inactive |  | inactive | inactive | inactive | inactive | inactive | inactive | inactive | inactive | inactive | inactive | inactive | 
CCCCCC=CCC=CCCCCCCCC(=O)OCC | inactive | inactive | inactive | inactive | inactive | 29800 nM (active) | inactive | inactive | inactive | inactive | inactive |  | inactive | inactive | inactive | inactive |  | inactive | inactive | 
CC1=C(C=O)C(C)(C)CCC1 | inactive | inactive | inactive | inactive | inactive | inactive | inactive |  | inactive | inactive |  | inactive | inactive | inactive | inactive | inactive | inactive | inactive | inactive | 
CO[C@@]12[C@H](COC(N)=O)C3=C(C(=O)C(C)=C(N)C3=O)N1C[C@@H]1N[C@@H]12 | inactive | 298 nM (active) | inactive | 18800 nM (active) | inactive | inactive | inactive |  |  |  |  | inactive |  | inactive | inactive | inactive |  | inactive |  | 
Cn1c(=O)c2c(ncn2CC(=O)O)n(C)c1=O | inactive | inactive | inactive | inactive | inactive |  | inactive |  | inactive | inactive | inactive | inactive | inactive | inactive | inactive | inactive | inactive | inactive |  | inactive
CC(=O)N(c1onc(C)c1C)S(=O)(=O)c1ccc(N)cc1 | inactive | inactive | inactive | inactive | inactive | inactive | inactive | inactive | inactive | inactive |  |  | inactive | inactive | inactive | inactive | inactive | inactive |  | 
Oc1cc(O)c(Cl)cc1Cl | inactive | inactive | inactive |  | inactive | inactive | inactive | inactive | inactive | inactive |  |  | 49700 nM (active) | inactive | inactive | inactive |  | inactive |  | 
CC(C)c1nnc2ccc(-c3ocnc3-c3cc(F)ccc3F)cn12 | inactive | 1090 nM (active) | inactive |  | inactive | inactive | inactive |  | inactive | inactive | inactive | inactive |  | inactive |  |  |  | inactive | inactive | 
O=S(=O)(c1ccccc1)c1ccc(Cl)cc1 | inactive | inactive | inactive |  | inactive | inactive | inactive | inactive | inactive | inactive | inactive |  | 24300 nM (active) | inactive | inactive | inactive |  | inactive | inactive | 
CCOc1cc(N)c(Cl)cc1C(=O)NCC1CN(Cc2ccc(F)cc2)CCO1 (centres undefined) | inactive | inactive | inactive |  | inactive | 2370 nM (active) | inactive | inactive | inactive | inactive |  | inactive |  | inactive | inactive | inactive | inactive | inactive |  | 
CC(=O)OCC(=O)[C@@]12OC(C)(C)O[C@@H]1C[C@H]1[C@@H]3C[C@H](F)C4=CC(=O)C=C[C@]4(C)[C@@]3(F)[C@@H](O)C[C@@]12C | inactive | inactive | inactive |  | inactive | inactive | inactive | inactive | inactive |  | inactive | 3.3 nM (active) | inactive | inactive | inactive | inactive |  | inactive |  | 
CC(=O)Oc1ccc2c(c1)CC[C@@H]1[C@@H]2CC[C@]2(C)[C@@H](O)CC[C@@H]12 | inactive | 1190 nM (active) | 0.8 nM (active) |  | inactive | inactive | inactive |  | inactive | inactive | inactive |  |  | inactive | inactive |  | inactive | inactive | inactive | 

Source: PubChem BioAssay (Tox21)
